Experimental data published in PubChem BioAssay (NCI).
Compounds without any hit were thinned out: in the full panel of roughly 83,000, 20% have a hit.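 Cell lines were cultured in 96-well plates, exposed to a single compound concentration, and assessed for percent growth 48 hours later.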 A number with no mark means an inactive call. The source made the active and inactive calls. Rule for the calls: active = growth percent below 10; inactive = the rest.

Tests used:
Experiment in all cases: NCI-60 one-dose screen, 48 h (100 = growth as untreated, 0 = no growth, -100 = all killed)
Conditions in all cases: 10 µM unless noted
DU-145 prostate = test system: DU-145 prostate
K-562 leukemia = test system: K-562 leukemia
MALME-3M melanoma = test system: MALME-3M melanoma
MDA-MB-231 breast = test system: MDA-MB-231 breast
RXF 393 renal = test system: RXF 393 renal
SF-268 CNS = test system: SF-268 CNS
SF-295 CNS = test system: SF-295 CNS
SF-539 CNS = test system: SF-539 CNS
UACC-257 melanoma = test system: UACC-257 melanoma
M14 melanoma = test system: M14 melanoma
HCT-15 colon = test system: HCT-15 colon
HT29 colon = test system: HT29 colon
SNB-75 CNS = test system: SNB-75 CNS
SNB-19 CNS = test system: SNB-19 CNS
U251 CNS = test system: U251 CNS
PC-3 prostate = test system: PC-3 prostate
SK-MEL-5 melanoma = test system: SK-MEL-5 melanoma
UACC-62 melanoma = test system: UACC-62 melanoma
LOX IMVI melanoma = test system: LOX IMVI melanoma
SK-MEL-28 melanoma = test system: SK-MEL-28 melanoma

SMILES | growth (DU-145 prostate) | growth (K-562 leukemia) | growth (MALME-3M melanoma) | growth (MDA-MB-231 breast) | growth (RXF 393 renal) | growth (SF-268 CNS) | growth (SF-295 CNS) | growth (SF-539 CNS) | growth (UACC-257 melanoma) | growth (M14 melanoma) | growth (HCT-15 colon) | growth (HT29 colon) | growth (SNB-75 CNS) | growth (SNB-19 CNS) | growth (U251 CNS) | growth (PC-3 prostate) | growth (SK-MEL-5 melanoma) | growth (UACC-62 melanoma) | growth (LOX IMVI melanoma) | growth (SK-MEL-28 melanoma)
CC/C=C1/C(=O)C=C[C@@H]1C/C=C\CCCC(=O)OC | 77.1% | 4.34% (active) | 56.3% | 28.7% | 103% | 79.7% | 88.7% | 108% | 73.1% | 50.5% | 21.2% | 24.8% | 91.5% | 62.9% | 47.8% | 57% | 9.82% (active) | 16.6% | -63.9% (active) | 89.5%
CC1(C)CC[C@]2(C(=O)O)CC[C@]3(C)C(=CC[C@@H]4[C@@]5(C)C[C@@H](Cc6cn([C@@H]7O[C@H](CO)[C@@H](O)[C@H](O)[C@H]7O)nn6)[C@H](O)C(C)(C)[C@@H]5CC[C@]43C)[C@@H]2C1 | 112% | 90% | 112% | 97.2% | 106% | 103% | 99.3% | 101% | 88.8% | 97.5% | 106% | 99.1% | 92% | 97% | 92% | 93.4% | 100% | 93.2% | 99.4% | 103%
COc1ccc(C(c2cc(OC)c(OC)c(OC)c2)N2CCCC2)cc1 (stereo not given) | 103% | 25.3% | 85.3% | 80.8% | 103% | 84.3% | 69.7% | 95.7% | 74.6% | 60.1% | 52.7% | 40.6% | 84.1% | 90.5% | 77.8% | 63.9% | 65.2% | 57.4% | 73% | 80.1%
CN1CCN(Cc2ccc(NC(=O)c3cncc(C#Cc4cnn5ccccc45)c3)cc2C(F)(F)F)CC1 | 4.16% (active) | 1.13% (active) | -61.3% (active) | -7.64% (active) | -44.8% (active) | -32.8% (active) | 20.7% | -58.4% (active) | 11% | -39.6% (active) | 0.133% (active) | 4.53% (active) | 13.6% | 5.8% (active) | 7.18% (active) | -4.22% (active) | 14.9% | 13.8% | -39.6% (active) | 25%
N#Cc1c(-c2cccc([N+](=O)[O-])c2)cc(-c2ccc(Nc3nc(Nc4ccc(F)cc4)nc(Nc4ccc(F)cc4)n3)cc2)nc1N | 154% | 80.3% | 94.7% | 91.9% | -10.3% (active) | 164% | 102% | 127% | 107% | 110% | 103% | 113% | 102% | 104% | 110% | 92% | 84.4% | 110% | 97.9% | 114%
COc1ccc2nc(Cl)c(/C=C/C(=O)c3ccc(NC(=O)CSc4nnc(-c5ccc(Cl)c(Cl)c5)n4-c4ccccc4)cc3)cc2c1 | 98.2% | 87.2% | 92.3% | 89.3% | 91.8% | 89.1% | 94% | 105% | 81.1% | 91.7% | 105% | 90.1% | 84.1% | 91.3% | 87.4% | 72.5% | 94.5% | 86.2% | 97.6% | 107%
CCN(C(=O)N1CCN(c2cc3c(cc2F)c(=O)c(C(=O)O)cn3C2CC2)CC1)c1nc(-c2ccc(C)cc2)cs1 | 23.6% | 16% | 14.7% | 6.79% (active) | 21.8% | 21% | -3.48% (active) | 20.2% | 14.6% | 19.6% | 8.05% (active) | 3.55% (active) | 30.5% | 18.8% | 16.3% | 10.8% | -32.8% (active) | -3.01% (active) | 7.36% (active) | 34.1%
Cc1ccc(N=Nc2c(N)nn(-c3ccccc3)c2N)cc1 | 27.8% | 7.43% (active) | 39.3% | 54.4% | -0.509% (active) | 54.5% | 13.8% | 11.4% | 63.4% | -2.8% (active) | 21% | 11.7% | 32.6% | 46.7% | 28.2% | 56.7% | -18.6% (active) | 31.5% | 47.1% | 56.8%
C=CCn1c(SCC(=O)Nc2ccc(C(=O)/C=C/c3cc(OC)c(OC)c(OC)c3)cc2)nnc1-c1cc(-c2ccc(OC)cc2)nc2ccccc12 | 96.5% | 83.1% | 95.3% | 76.8% | 89.5% | 91.4% | 106% | 90.9% | 100% | 107% | 83.4% | 101% | 85.1% | 90.3% | 88.3% | 80% | 94.9% | 90.1% | 94.9% | 101%
O=C(N=Nc1c(O)[nH]c2ccccc12)Nc1ccc(Cl)cc1 | 108% | 81.5% | 96.3% | 102% | 96.3% | 101% | 101% | 83.8% | 95.8% | 95.3% | 87.3% | 93.5% | 101% | 89.3% | 100% | 89.8% | 90.7% | 75.7% | 86.5% | 91.5%
O=C(O)C1CN(c2cccc(Cl)c2)N(c2cccc(Cl)c2)C1=O (stereo not given) | 96.2% | 101% | 70.8% | 85.1% | 94.9% | 81.7% | 95.6% | 100% | 99.3% | 87.8% | 91.8% | 96.2% | 76.9% | 82.8% | 102% | 94.6% | 98% | 88.5% | 88.7% | 93.1%
NC(=O)c1c(NC(=O)c2ccc(Cl)cc2)sc2c1CCC(=O)C2 | 98.6% | 13.9% | 92.7% | 86.3% | 56.7% | 47.5% | 96.2% | 43.2% | 91.6% | 51.5% | 63.5% | 62.5% | 45.4% | 71.1% | 24% | 15.5% | 99.1% | 61.9% | 56.5% | 99.2%
CCN(CC)CCCNCc1cc(-c2ccccc2)nc2cc(Cl)ccc12 | 78.3% | -17.3% (active) | -66.4% (active) | 22.1% | 77.2% | 38.2% | 79.9% | 40.4% | -76.8% (active) | -95.3% (active) | 12.1% | -17.3% (active) | 70.8% | 68.9% | 11.5% | 37% | -76.9% (active) | -61.3% (active) | -20.6% (active) | -92.4% (active)
C=C(c1ccc(C(=O)O)cn1)c1cc2c(cc1C)C(C)(C)CCC2(C)C | 93.7% | 92.3% | 76.9% | 93.8% | 102% | 76.5% | 83.2% | 86.3% | 84% | 88.5% | 85.8% | 93.8% | 94% | 99.7% | 75.6% | 71.1% | 70.8% | 94.3% | 87.3% | 96.8%
CCOC(=O)c1n[nH]n2c1nc(=O)c1cnn(C)c12 | 98.5% | 93% | 101% | 113% | 109% | 96.1% | 108% | 103% | 86.4% | 102% | 105% | 107% | 103% | 102% | 100% | 97.7% | 105% | 106% | 103% | 113%
